In the supplement of paper PMC10127200:
Counter-ions that a name gives are not always drawn.

Key:
Experiment in all cases: Euclidean distance of Cell Painting phenotypic profile (signed KS, 77 features) to DMSO centroid (dimensionless distance); 5 or 10 uM (library dependent); higher = stronger phenotypic change vs DMSO (phenoactivity)
Details in all cases: 48 h
786-O = system: 786-O
Method in brief: (§1)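 Phenoactivity is computed as Euclidean distance to the median vehicle profile. The profiles, drawn from 77 Harmony features scored as signed Kolmogorov-Smirnov statistics versus same-plate vehicle wells, were corrected for plate position, correlation-weighted and replicate-averaged at the top dose. Stained cells were imaged confocally at 20X (9 fields/well) after 48 h with library compounds at 10 or 5 uM, 0.1% DMSO final, in five cancer lines and a healthy fibroblast line.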

A549 = system: A549
Method in brief: as §1

DU145 = system: DU145
Method in brief: as §1

FB = system: FB
Method in brief: as §1

HEPG2 = system: HEPG2
Method in brief: as §1

OVCAR4 = system: OVCAR4
Method in brief: as §1

Structure (SMILES) | Euclidean distance (786-O) | Euclidean distance (A549) | Euclidean distance (DU145) | Euclidean distance (FB) | Euclidean distance (HEPG2) | Euclidean distance (OVCAR4)
C[C@]12CCCN1CC1=NNC(=O)c3cc(F)cc4[nH]c2c1c34 [Pamiparib (BGB-290)] | 1.52 | 1.68 | 1.44 | 1.48 | 2.36 | 1.71
CCOC(=O)[C@H](CCc1ccccc1)N[C@@H](C)C(=O)N1CCC[C@H]1C(=O)O [Enalapril Maleate] | 1.04 | 0.697 | 0.694 | 0.816 | 0.78 | 1.28
Cn1nnc2c(C(N)=O)ncn2c1=O [Temozolomide] | 1.44 | 0.97 | 2.71 | 0.972 | 1.44 | 0.619
CC(=O)O[C@H]1CC[C@@]2(C)C(=CC[C@@H]3[C@@H]2CC[C@]2(C)C(c4cccnc4)=CC[C@@H]32)C1 [Abiraterone Acetate] | 1.52 | 1.19 | 0.94 | 0.94 | 0.44 | 0.818
C=CC[C@@H]1/C=C(\C)C[C@H](C)C[C@H](OC)[C@H]2O[C@@](O)(C(=O)C(=O)N3CCCC[C@H]3C(=O)O[C@H](/C(C)=C/[C@@H]3CC[C@@H](O)[C@H](OC)C3)[C@H](C)[C@@H](O)CC1=O)[C@H](C)C[C@@H]2OC [Tacrolimus (FK506)] | 0.986 | 1.47 | 2.38 | 1.07 | 0.59 | 0.647
CC(=O)[C@]1(O)Cc2c(O)c3c(c(O)c2[C@@H](O[C@H]2C[C@H](N)[C@H](O)[C@H](C)O2)C1)C(=O)c1ccccc1C3=O [Idarubicin HCl] | 5.7 | 4.85 | 4.5 | 4.44 | 5.24 | 6.18
O=C(Nc1cc(Cl)cc(Cl)c1O)c1c(O)c(Cl)cc(Cl)c1Cl [Oxyclozanide] | 1.04 | 0.69 | 0.929 | 0.828 | 0.649 | 1.52
FC(F)(F)C(Cl)Br (configuration not stated) [Halothane] | 0.835 | 0.628 | 0.788 | 1 | 0.854 | 1.59
CN(C)CCC=C1c2ccccc2C=Cc2ccccc21 [Cyclobenzaprine HCl] | 1.1 | 1.26 | 1.14 | 1.88 | 1.52 | 1.16
C=CC(=O)N1C[C@H](Nc2ncnc3[nH]ccc23)CC[C@@H]1C | 1.27 | 0.386 | 1.09 | 0.936 | 0.582 | 0.786
CCCSc1ccc2[nH]c(NC(=O)OC)nc2c1 [Albendazole] | 2.6 | 2.42 | 2.81 | 2.49 | 2.15 | 2.48
N#Cc1ccc2[nH]c(O)c(-c3ccc(CN4CCOCC4)cn3)c2c1 | 3.45 | 2.98 | 2.02 | 1.79 | 1.72 | 3.02
NS(=O)(=O)c1cc2c(cc1C(F)(F)F)NC(Cc1ccccc1)NS2(=O)=O (configuration not stated) [Bendroflumethiazide] | 0.918 | 0.995 | 1.62 | 1.34 | 1.05 | 2.02
CCCCc1nc(C)c(CC(=S)N(C)C)c(=O)n1Cc1ccc(-c2ccccc2-c2nnn[nH]2)cc1 [Fimasartan] | 0.829 | 0.807 | 0.902 | 0.862 | 0.679 | 0.989
O=c1cc(CO)occ1O [Kojic acid] | 1.24 | 0.713 | 0.837 | 0.833 | 0.625 | 1.14
C1=N/C2=N/c3ccc(OCCN4CCCC4)c(c3)COC/C=C/COCc3cccc(c3)C(=C1)N2 [Pacritinib (SB1518)] | 3.54 | 3.52 | 2.51 | 3.49 | 3.79 | 3.42
CC1CCc2c(N3CCC(O)CC3)c(F)cc3c(=O)c(C(=O)O)cn1c23 (configuration not stated) [Nadifloxacin] | 1.05 | 0.818 | 0.896 | 1.14 | 0.855 | 0.748
COC(=O)[C@]12CCC(C)(C)C[C@H]1[C@H]1C(=O)C=C3[C@@]4(C)C=C(C#N)C(=O)C(C)(C)[C@@H]4CC[C@@]3(C)[C@]1(C)CC2 [Bardoxolone Methyl] | 5.4 | 5.71 | 5.63 | 2.1 | 4.01 | 6.33
Cc1ncc([N+](=O)[O-])n1CC(O)CCl (configuration not stated) [Ornidazole] | 1.17 | 0.686 | 0.775 | 1.03 | 0.557 | 0.676
Cc1nccn1CCC(C(N)=O)(c1ccccc1)c1ccccc1 [Imidafenacin] | 0.703 | 1.19 | 1.34 | 1.02 | 0.727 | 1.42
CCC(C)(C)C(=O)O[C@H]1C[C@@H](C)C=C2C=C[C@H](C)[C@H](CC[C@@H]3C[C@@H](O)CC(=O)O3)[C@H]21 [Simvastatin] | 1.35 | 0.686 | 1.1 | 1.4 | 1.9 | 1.18

Structure (SMILES) | Euclidean distance (786-O) | Euclidean distance (A549) | Euclidean distance (DU145) | Euclidean distance (FB) | Euclidean distance (HEPG2) | Euclidean distance (OVCAR4)
COc1cc(OC)cc(N(CCNC(C)C)c2ccc3ncc(-c4cnn(C)c4)nc3c2)c1 | 3.65 | 3.46 | 2.34 | 4.29 | 3.36 | 3.1
CCOC(=O)C1=C(COCCN)NC(C)=C(C(=O)OC)[C@@H]1c1ccccc1Cl [Levamlodipine] | 0.971 | 0.702 | 0.684 | 1.12 | 0.978 | 0.931
Cc1cc(C(C)(C)C)cc(C)c1CC1=NCCN1 [Xylometazoline HCl] | 0.708 | 0.547 | 0.707 | 0.795 | 0.707 | 0.903
CN1CCN2c3ncccc3Cc3ccccc3C2C1 (configuration not stated) [Mirtazapine] | 0.981 | 0.95 | 0.897 | 0.869 | 0.332 | 1.12
C#C[C@]1(O)CC[C@H]2[C@@H]3CCC4=CCCC[C@@H]4[C@H]3C(=C)C[C@@]21CC [Desogestrel] | 0.933 | 0.431 | 0.928 | 0.753 | 0.742 | 0.826
CN1[C@@H]2CC[C@H]1C[C@@H](OC(=O)c1c[nH]c3ccccc13)C2 [Tropisetron] | 1.17 | 1.76 | 1.05 | 1.46 | 1.1 | 1.17
O=C(O)COCCN1CCN([C@H](c2ccccc2)c2ccc(Cl)cc2)CC1 [Levocetirizine Dihydrochloride] | 0.875 | 1.39 | 0.783 | 1.09 | 0.867 | 1.4
Nc1nc(N)c2nc(-c3cccc(O)c3)c(-c3cccc(O)c3)nc2n1 | 1.06 | 1.73 | 1 | 1.45 | 2.84 | 1.02
CC(NCCc1ccc(O)cc1)C(O)c1ccc(O)cc1 (configuration not stated) [Ritodrine HCl] | 1.08 | 0.752 | 0.998 | 1.01 | 0.393 | 0.728
CN(C)CCOC(c1ccccc1)c1ccccc1.Cn1c(=O)c2[nH]c(Cl)nc2n(C)c1=O [Dimenhydrinate] | 0.947 | 1 | 1.72 | 1.28 | 0.581 | 0.863
CC(C)Oc1ccc(-c2nc(-c3cccc4c3CC[C@@H]4NCCO)no2)cc1C#N [Ozanimod (RPC1063)] | 1.97 | 1.08 | 0.79 | 1.6 | 1.46 | 1.68
CC#CC(=O)N1CCC[C@H]1c1nc(-c2ccc(C(=O)Nc3ccccn3)cc2)c2c(N)nccn12 [Acalabrutinib (ACP-196)] | 0.929 | 0.693 | 2.19 | 1.3 | 3.25 | 1.22
CCc1nc2c(C)cc(N3CCN(CC(=O)N4CC(O)C4)CC3)cn2c1N(C)c1nc(-c2ccc(F)cc2)c(C#N)s1 [Ziritaxestat (GLPG1690)] | 1.57 | 1.31 | 0.685 | 2.02 | 1.42 | 1.68
CCOC(=O)CCC(=O)O[C@H]1[C@H](O[C@@H]2[C@@H](C)[C@H](O[C@H]3C[C@@](C)(OC)[C@@H](O)[C@H](C)O3)[C@@H](C)C(=O)O[C@H](CC)[C@@](C)(O)[C@H](O)[C@@H](C)C(=O)[C@H](C)C[C@@]2(C)O)O[C@H](C)C[C@@H]1N(C)C [Erythromycin Ethylsuccinate] | 1.09 | 0.82 | 1.09 | 1.04 | 0.715 | 1.3
C[C@H](Nc1ncnc2nc[nH]c12)c1cc2cccc(Cl)c2c(=O)n1-c1ccccc1 [Duvelisib (IPI-145. INK1197)] | 2.36 | 1.56 | 2.77 | 2.98 | 1.32 | 1.91
COc1cnc(-n2cnc(C)n2)c2[nH]cc(C(=O)C(=O)N3CCN(C(=O)c4ccccc4)CC3)c12 | 1.35 | 0.841 | 0.792 | 0.569 | 1.32 | 0.969
CCN(CCO)CCCC(C)Nc1ccnc2cc(Cl)ccc12 (configuration not stated) [Hydroxychloroquine Sulfate] | 3.48 | 3.08 | 2.6 | 5.29 | 2.92 | 3.58
CC(C)c1onc(-c2c(Cl)cccc2Cl)c1COc1ccc(/C=C/c2cccc(C(=O)O)c2)c(Cl)c1 | 1.58 | 0.795 | 1.01 | 1.26 | 1.42 | 1.02
CCOc1ccc(Cc2cc([C@@H]3O[C@H](CO)[C@@H](O)[C@H](O)[C@H]3O)ccc2Cl)cc1 [Dapagliflozin] | 1.1 | 1.19 | 1.1 | 1.39 | 0.432 | 1.01
Fc1ccc(C(c2ccc(F)cc2)N2CCN(C/C=C/c3ccccc3)CC2)cc1 [Flunarizine 2HCl] | 0.978 | 1.16 | 1.34 | 0.938 | 2.13 | 1.24
Oc1cc(O)c2c(c1)OC(c1ccc(O)c(O)c1)C(O)C2 (single isomer, unassigned; (+)) [(+)-Catechin] | 0.785 | 0.904 | 0.506 | 0.842 | 0.247 | 0.849
